Compounds with a hit are over-represented: about 7.9% of the library has one in this group of screens.
KB-3-1 cytotox: kills parental KB-3-1 adenocarcinoma cells; KB-3-1 viability, CellTiter-Glo ATP luminescence, 72 h; Potency, µM (top dose mostly 46.1 µM), most hits filed as cytotoxic; 400,000 tested, 1.4% active; AID 1347075; also: % is scaled to controls: 0 for no effect and ±100 for the full control effect; nearly all actives have a fitted effect of over 60% in size
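Cytotoxicity measured as CellTiter-Glo luminescence after 72 h at 37 C. Compound titrations were pinned onto drug-naive KB-3-1 parental adenocarcinoma cells grown in DMEM with 10% FBS, and normalized data fitted to concentration-response curves.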
HT1080 IDH1KD tx: toxicity to HT-1080 IDH1 knockdown cells (counter line); HT-1080 IDH1 knockdown viability, ATP luminescence, 48 h; Potency, µM (titrated, usually from 46.1 µM), without a hit: at the top dose activity, negative = toxicity, most hits filed as cytotoxic; 360,000 tested, 2% active; AID 686971;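 also: 0% = DMSO wells and -100% = cell-free medium wells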
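CellTiter-Glo luminescence after 48 h compound exposure at 37 degrees C of IDH1-knockdown HT-1080 cells in 5% FBS RPMI. %Activity scaled between DMSO wells and cell-free media wells, with curves fitted and assigned curve classes.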
HT1080-NT tox: kills 2HG-producing HT-1080-NT fibrosarcoma cells; HT-1080-NT fibrosarcoma viability, CellTiter-Glo ATP luminescence, 48 h; Potency, µM (top dose mostly 46.1 µM), inactives show top-dose activity, negative = less viability, actives largely listed as cytotoxic; 360,000 tested, 1.6% active;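 also: NT is the 2HG producing partner of a matched IDH1 knockdown line; 0% = DMSO-treated cells and -100% = media-only wells without cells; nearly all actives have a fitted effect of over 55% in size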
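Fibrosarcoma NT cells, 750 per well in 5% FBS RPMI, were exposed to compound for 48 hours. Viability: CellTiter-Glo luminescence.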
MCF10A rerep: induces DNA re-replication in MCF 10a normal breast cells; AID 624296; MCF 10A DNA re-replication, Hoechst nuclear intensity, 48 h; Potency, µM (series often up to 46.1 µM), for inactives: at the highest dose activity, positive = re-replication, usual class: activators; 350,000 tested, 2.9% active; also: % of control where 0% means no effect; nearly all actives have a fitted effect of over 50% in size
KB-V1 MDR tox: kills drug-selected multidrug resistant KB-V1 cells | KB-V1 MDR cells viability, CellTiter-Glo, 72 h | Potency, µM (highest dose often 46.1 µM), most hits filed as cytotoxic | 400,000 tested, 3.4% active | AID 1347076; also: % is scaled to controls: 0 for no effect and ±100 for the full control effect; nearly all actives have a fitted effect of over 60% in size
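Readout: CellTiter-Glo luminescence, 10 min after addition. Cells: KB-V1 MDR subline, 72 h at 37 degrees C with compound. Analysis: corrected, normalized data fitted to concentration-effect curves.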
SW480 rerep: DNA re-replication induction in SW480 cells | SW480 DNA re-replication, Hoechst DNA content imaging, 48 h | Potency, µM (highest dose often 46.1 µM), for the others: top-dose re-replication activation, usual class: activators | 340,000 tested, 1.8% active | AID 624297; also: % of control where 0% means no effect; nearly all actives have a fitted effect of over 55% in size
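DNA re-replication was detected as more nuclei of elevated Hoechst intensity after 48 hr exposure to compound (23 nL pinned per well of 250 cells).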
Active calls of the source: *; i = inactive; ? = inconclusive; / = no result shown; [ ] = remark or other dose. Calls follow the shape of the dose curve; as a rule, active = well fitted curve in the direction sought with a large enough effect; inconclusive = small, poorly fitted or top-dose-only effect, or another doubt; inactive = no such curve, though single readings can be large; an effect the other way counts as inactive or inconclusive. Potency is read from the fitted curve at half-maximal effect.

SMILES	KB-3-1 cytotox	HT1080 IDH1KD tx	HT1080-NT tox	MCF10A rerep	KB-V1 MDR tox	SW480 rerep
CCOC(=O)c1cc2c(ccn2C)n1CC(=O)N(C)C	i	4.7%	20.0%	0.651µM*	?	-8.7%
O=C(N[C@@H]1C/C=C\C[C@H](CC(=O)N(CCO)Cc2ccccc2)C(=O)N[C@@H](Cc2ccccc2)COC1=O)OCC1c2ccccc2-c2ccccc21	?	-11.9%	-10.2%	13µM*	i	?
Cc1cccc(CNc2ncnc3ccc(-c4ccoc4)cc23)c1	i	/	/	2.59µM*	i	8.3%
N#Cc1ccc(CSc2ccc(S(=O)(=O)N3CCCCCC3)cn2)cc1	i	-20.2%	-4.4%	4.8%	?	11.0%
Cn1nnnc1Sc1ncnc2scc(-c3ccc(C#N)cc3)c12	?	/	/	?	?	2.5%
O=[N+]([O-])c1ccc2c(c1)-c1ccccc1C2O (configuration not stated)	i	9.3%	19.5%	/	i	/
Cc1ccc(OCC(=O)Nc2ccccc2C(=O)OCc2cc(=O)n3nc(C4CC4)sc3n2)cc1	i	/	/	/	i	/
CC1CN(CCCCSc2ccc(Cl)cc2)CC(C)O1 (configuration not stated)	i	-3.5%	-8.1%	23.1µM*	i	?
CC(=O)Nc1ccc(-c2ccnc3c2CC(C)(C(=O)NCc2ccc(F)c(F)c2)O3)cc1 (configuration not stated)	8.2µM*	14.6µM*	?	/	i	/
O=S(Cc1ccc(Cl)cc1)c1ncc(CO)n1Cc1ccccc1 (configuration not stated)	16.4µM*	-0.1%	-4.3%	-0.5%	i	?
Cc1cccn2cc(COc3ccc(-c4ccccc4)cc3)nc12	i	18.4µM*	?	16.4µM*	?	-9.2%
CCC(C(=O)Nc1ccccc1C(=O)OC)n1c(C)c2cnn(-c3ccccc3)c(=O)c2c1C (configuration not stated)	i	/	/	/	i	/
CC1(C)OC(=O)C2(Cc3cc([N+](=O)[O-])ccc3N3CCCCCC32)C(=O)O1 (configuration not stated)	i	/	/	/	i	/
NC(=S)N/N=C/c1ccc(C23CC4CC(CC(C4)C2)C3)cc1	?	?	?	?	i	7.31µM*
Clc1ccc(-n2nnnc2-c2ccccc2)cc1	i	-15.0%	0.9%	-19.0%	i	-2.4%
Cc1ccc(NC(=O)c2ncn(CC(=O)NCc3ccc4[nH]ccc4c3)n2)cc1C	i	-0.8%	1.3%	27.1%	i	-0.4%
CC(=O)/C(C#N)=C1\NC(=O)C(Cc2ccc(C)c(Cl)c2)S1 (configuration not stated)	18.4µM*	?	-27.6%	?	9.2µM*	-10.0%
COCCNC(=O)c1cccc(Nc2nc(-c3ccccc3)c3cc(Cl)ccc3n2)c1	14.6µM*	?	-23.3%	2.59µM*	?	?
Cc1nc2ccc(NC(=S)NCc3ccccc3)cc2nc1C	i	-14.5%	7.4%	3.9%	?	-0.6%
Brc1ccc(-c2ccc(/C=N/Nc3nncc(-c4ccccc4)n3)o2)cc1	?	14.4%	4.2%	9.3%	i	-1.0%
COc1cc(/C=N/NC(=O)c2ccc(CN3c4cccc5cccc(c45)S3(=O)=O)cc2)cc(OC)c1O	i	-13.2%	-30.0%	16.4µM*	i	17.0%
O=C(O)c1ccc(N/N=C/c2ccc(-c3ccc(Cl)cc3Cl)o2)cc1	23.1µM*	?	?	?	i	23.1µM*
COc1ccc(CN2[C@@H](CC(=O)O)c3ccc(/C=C/C(=O)O)cc3S2(=O)=O)cc1	i	/	/	/	i	/
O=C(CSc1nc(-c2ccco2)cc(C(F)(F)F)n1)Nc1ccc2c(c1)OCO2	?	?	?	-2.2%	18.4µM*	-7.1%
CCCCCCNC(=O)O[C@H]1Cn2c(=O)ccc(=O)n2[C@@H]2CN(S(=O)(=O)c3ccc(C)cc3)C[C@]12O	16.4µM*	23.1µM*	16.4µM*	/	i	/
SMILES	KB-3-1 cytotox	HT1080 IDH1KD tx	HT1080-NT tox	MCF10A rerep	KB-V1 MDR tox	SW480 rerep
COc1ccc(NC(=O)CN2C(=O)CC(c3ccc(C)c(C)c3)=Nc3ccccc32)cc1OC	i	/	/	/	i	/
NC(=O)c1ccccc1NC(=O)c1ccc(-c2ccc(Br)cc2)o1	i	/	/	/	i	/
COc1cc2c(cc1OC)CN(c1nc(CN3CCOCC3)nc3sc4c(c13)CCCC4)CC2	?	?	-12.1%	18.4µM*	?	8.1%
COc1ccc(NC(=O)c2cccc(S(=O)(=O)Nc3ccc(Br)cc3)c2)cn1	11.6µM*	?	?	?	?	-4.5%
COc1cc(C=C2CN(C)C(=O)C2=O)ccc1O	i	6.8%	0.6%	/	i	/
CC1(C(=O)NS(=O)(=O)c2cccc(C#N)c2)CCN1C(=O)Cc1cc(F)ccc1F (configuration not stated)	i	8.0%	19.5%	/	i	/
COc1ccc(/C(C)=N/OCC(=O)Nc2nc3ccccc3s2)cc1OC	?	-3.1%	8.0%	?	14.6µM*	-115.1%
CCCCC(=O)Nc1ccc2nc(SCC(=O)N3CCc4ccccc43)sc2c1	i	/	/	/	i	/
CN(Cc1ccccc1)C(=O)c1ccc(Nc2nc(C(N)COCc3ccccc3)cs2)nc1 (configuration not stated)	i	?	23.1µM*	/	i	/
COc1ccc(CNC(=O)N2CCc3ccccc3C2)cc1Cl	i	-7.3%	-10.1%	9.4%	i	20.6%
CCOC(=O)C1(CCOc2ccccc2)CCN(Cc2cc(OC)c3c(c2)OCO3)CC1	?	18.4µM*	18.4µM*	?	i	?
CCOC(=O)CSc1nc(-c2ccncc2)ccc1C#N	i	5.6%	-1.9%	11.6µM*	i	3.8%
CC1=NN(c2ccc(Br)cc2)C(=O)/C1=C/c1ccc(-c2ccccc2C(=O)O)o1	i	-5.9%	-6.2%	23.1µM*	i	13.7%
COC(=O)c1c(NC(=O)/C=C/C(=O)O)sc(C)c1-c1ccc(C(C)C)cc1	20.6µM*	?	?	3.26µM*	?	14.6µM*
CCOc1ccc(N2C(=O)/C(=C/c3ccccc3)N=C2SC)cc1	i	9.4%	9.8%	5.8µM*	i	6.7%
CC(C)(C)[C@H]1COC(=O)CCCC/C=C\C[C@H](CC(=O)N(CCO)Cc2ccccc2)C(=O)N1	i	4.8%	3.1%	2.0%	i	0.0%
O=C(O)c1ccc(N/N=C/c2ccc(-c3cccc(Cl)c3)o2)cc1	?	16.4µM*	10.3µM*	?	i	20.6µM*
O=C(NNc1ccc(Cl)cc1)c1sccc1Cl	i	8.2µM*	?	?	i	0.9%

From PubChem BioAssay
